# Assay outcomes: PubChem, Johns Hopkins Ion Channel Center
# This is a sample that favours compounds with a hit; in the whole collection about 1.6% have one here.
# KCNQ2 block: blocks the rat KCNQ2 potassium channel; CHO-K1 KCNQ2, FluxOR thallium flux, 20 min; hits give low values; B-score at 10 µM; hit rate 1.1% among 310,000; AID 2156;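 active means fluorescence ratio B-score at most minus 3 library SDs, with starting brightness B-score within 2 library SDs, cut at about -5.5 in these data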
# Target sequence (O88943 whole entry, looked up): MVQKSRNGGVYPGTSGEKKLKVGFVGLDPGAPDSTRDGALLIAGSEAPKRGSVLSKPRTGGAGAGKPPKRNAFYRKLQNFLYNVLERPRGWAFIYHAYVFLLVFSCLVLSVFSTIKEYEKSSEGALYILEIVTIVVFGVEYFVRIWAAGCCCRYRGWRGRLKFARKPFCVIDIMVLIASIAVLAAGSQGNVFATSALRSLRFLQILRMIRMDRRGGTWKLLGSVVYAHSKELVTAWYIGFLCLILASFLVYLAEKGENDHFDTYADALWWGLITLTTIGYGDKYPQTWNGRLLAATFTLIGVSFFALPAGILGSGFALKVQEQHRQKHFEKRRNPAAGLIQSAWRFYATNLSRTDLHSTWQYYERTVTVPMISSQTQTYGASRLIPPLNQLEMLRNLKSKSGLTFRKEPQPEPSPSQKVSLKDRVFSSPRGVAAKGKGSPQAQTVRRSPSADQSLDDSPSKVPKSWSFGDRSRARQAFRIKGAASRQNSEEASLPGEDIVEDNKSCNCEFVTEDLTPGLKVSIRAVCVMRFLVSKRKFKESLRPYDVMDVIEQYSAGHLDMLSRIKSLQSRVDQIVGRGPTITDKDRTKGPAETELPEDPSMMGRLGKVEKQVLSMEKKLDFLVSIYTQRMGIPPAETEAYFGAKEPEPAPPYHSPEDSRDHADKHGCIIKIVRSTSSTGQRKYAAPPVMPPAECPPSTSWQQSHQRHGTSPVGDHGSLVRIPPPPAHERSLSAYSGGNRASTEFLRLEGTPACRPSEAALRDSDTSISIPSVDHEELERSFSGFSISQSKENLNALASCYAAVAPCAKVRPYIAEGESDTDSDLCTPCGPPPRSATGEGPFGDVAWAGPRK
# KCNQ2 pot: enhances the rat KCNQ2 potassium channel; O88943; CHO-K1 KCNQ2, FluxOR thallium flux fluorescence; hits give high values; B-score at 10 µM; hit rate 0.54% among 310,000; AID 2239;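 active means fluorescence ratio B-score at least 3 SD of library B-scores, with initial fluorescence B-score within 3 of them, cut at about 5.3 in these data; same plate scores as AID 2156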;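 further: B-score of peak minus minimum over baseline fluorescence ratio after K+ and Tl+ stimulus; positive B-score means potentiation of KCNQ2 with more thallium influx and brighter signal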
# KCNQ2 inh conf: confirmation of rat KCNQ2 potassium channel inhibitors | KCNQ2-expressing cells, thallium flux, inhibition; hits give low values | activity change, negative = inhibition, % at 10 µM | hit rate 57% among 1,000 | shares compounds with KCNQ2 block;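 further: 0% = vehicle wells and values are ratio percent relative to vehicle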
# KCNQ1 spec: human KCNQ1 activity in KCNQ2 inhibitor specificity screen | AID 493026 | KCNQ1-expressing cells, FluxOR thallium flux fluorescence; hits give low values | hit rate 15% among 1,000 | activity change, negative = inhibition, % at 10 µM | shares compounds with KCNQ2 block;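 active means activity change at least 3 SD of negative controls below their mean in both duplicate wells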;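 further: CHO cells stably transfected with KCNQ1 and depolarized by potassium stimulus; peak minus minimum fluorescence over baseline after thallium addition; 0% = vehicle negative control and -100% = blank without thallium stimulus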
# CHO parental ctr: counter-screen for KCNQ2 inhibitors: effect in parental CHO cells; activity change, % at 10 µM; shares compounds with KCNQ2 block; hit rate 14% among 1,000; thallium flux counter-screen; hits give low values;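 further: 0% = vehicle negative controls with stimulus buffer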
# * marks the source's active call; other numbers are inactive results; i = inactive; / = no result given. Unless noted, how the calls were made is not given here.
SMILES,KCNQ2 block,KCNQ2 pot,others
O=P1(Oc2ccccc2)C[C@@H](O)[C@@H](O)[C@H](COCc2ccccc2)O1 (stereo partly drawn),i,0.68,
Clc1ccc(CSC(Cn2ccnc2)c2ccc(Cl)cc2Cl)cc1 (stereo not drawn),i,/,
CCc1ccccc1NC(=O)CNC1CCCCC1,i,/,
CCOc1cc(C2NCc3ccccc3-n3cccc32)ccc1OC (stereo not drawn),i,/,
COc1cccc(CNCCc2c[nH]c3ccccc23)c1,i,2.5,
COCCCn1c(N)c(C(=O)OCCOC)c2nc3ccccc3nc21,i,0.78,
CCCn1cc(CN2CCCC(C(=O)c3cccc(OC)c3)C2)c(C)n1 (stereo not drawn),i,0.59,
CCCCCSc1cc(O)c(C(CNC)C(C)C)cc1OC (stereo not drawn),i,0.41,
c1ccc(-c2ccc(-c3n(-c4ccccn4)c4ccccc4[n+]3-c3ccccn3)cc2)cc1,-7.7*,-7.7,
CCOc1ccc(-c2cc(C)[n+](CCc3ccc(OC)c(OC)c3)c(-c3ccc(OCC)cc3)c2)cc1,-5.8*,-5.8,
CCOC(=O)Cn1cc(C=C2C(=O)N(C)C(=O)N(C)C2=O)c2ccccc21,i,2.5,
Cc1ccc(C2=NCC(=O)N(CC(=O)N3CCCCC3)c3sc(C)c(C)c32)cc1,i,/,
CCC(C#N)(CC)P(=S)(c1ccccc1)c1ccccc1,-8.6*,-8.6,KCNQ2 inh conf=i;KCNQ1 spec=i;CHO parental ctr=i
Cn1c(=O)n(C)c2cc([N+](=O)[O-])c(N3CCNCC3)cc21,i,/,
CC(C)CNC(=O)c1c(N)n(Cc2ccco2)c2nc3ccccc3nc12,i,/,
COc1ccc(-n2c(/C=C/c3ccc(O)c(OC)c3)nc3ccccc3c2=O)cc1,i,/,
O=P(NCc1ccccc1)(Oc1ccccc1)Oc1ccccc1,-6.9*,-6.9,KCNQ2 inh conf=i;KCNQ1 spec=i;CHO parental ctr=i
NC(N)=N/N=C/c1cn(-c2ccccc2)nc1-c1cccs1,-11*,-11,KCNQ2 inh conf=i;KCNQ1 spec=i;CHO parental ctr=i
CC(=O)c1cn(Cc2ccccc2C#N)c2ccccc12,i,0.6,
CCN1CCN(Cc2ccccc2C)CC1,i,/,
COc1cccc(OP(=O)(Nc2ccccc2)Oc2cccc(OC)c2)c1,-7.1*,-7.1,
Cc1cc(O)c2c(c1)OC(C)(C)C1=C2CC(C)CC1 (stereo not drawn),-7.3*,-7.3,
COc1ccccc1-n1c(-c2ccoc2)nc2ccccc2c1=O,i,0.26,
O=C(Cn1ncc2c3ccccc3n(Cc3ccc(F)cc3)c2c1=O)N1CCC2(CC1)OCCO2,i,19*,
CCC(C(=O)N1CCC2(CC1)OCCO2)n1c2ccccc2c2nc(=O)cc(C)n21 (stereo not drawn),i,0.3,
SMILES,KCNQ2 block,KCNQ2 pot,others
CSc1ccc(CN2CCN(Cc3ccccc3Cl)CC2)cc1,-6.6*,-6.6,
CC(C)(C)c1ccc(C(=O)C2CCCN(C3CCC3)C2)cc1 (stereo not drawn),i,/,
Cc1cccc(C(=O)NC(Oc2ccccc2)C(Cl)(Cl)Cl)c1 (stereo not drawn),-5.7*,-5.7,
COc1ccc(O)c2c(=O)c3c(OC)cc4c(c3oc12)C1C=COC1O4 (stereo not drawn),i,/,
O=C(COc1ccc(Br)cc1)N1CCN(C2CCCC2)CC1,i,/,
CCC(=O)c1cn(Cc2ccccc2)c2ccccc12,i,2.1,
O=C(c1cccs1)c1cn(Cc2ccccc2Cl)c2ccccc12,-7.3*,-7.3,
CCOC(=O)c1c(NC(=O)C(c2ccccc2)c2ccccc2)sc2c1C1CCN2CC1,-7.2*,-7.2,
Oc1cc(Cl)ccc1Oc1ccc(Cl)cc1Cl,i,/,
CCN(CC)CCCN=Cc1c(O)n(CCc2ccc(F)cc2)c(=O)[nH]c1=O,i,/,
C[N+]1(C)CCc2cc3c(cc2[C@H]1[C@@H]1OC(=O)c2c1ccc1c2OCO1)OCO3,i,0.11,
C/C1=C\[C@@H](C)C/C=C/[C@H]2[C@@H]3O[C@]3(C)[C@@H](C)[C@H]3[C@H](Cc4c[nH]c5ccccc45)NC(=O)[C@]32C(=O)/C=C/C(=O)[C@@H]1O,i,8.3*,
CCCCn1c(=O)c(C(=O)NCc2ccccc2OC)c(O)c2ccccc21,-6.2*,-6.2,
COc1cc(/C=C2/C(=O)NC(=O)N(c3ccccc3)C2=O)ccc1O,i,0.42,
Cc1ccc(S(=O)(=O)N(C)C/N=C(\N)N[N+](=O)[O-])cc1,i,0.1,
C=CCN1CC[C@]23c4c5ccc(O)c4OC2C(=O)CC[C@@]3(O)C1C5 (stereo partly drawn),i,0.91,
Cc1ccc(S(=O)(=O)N2CC2(C)CCl)cc1 (stereo not drawn),i,0.4,
COC(=O)c1ccc(C(C(=O)NC2CCCCC2)N(CCN2CCOCC2)C(=O)Cc2cccs2)cc1 (stereo not drawn),i,/,
Clc1cnc(Oc2ccc(Oc3ncc(Cl)cc3Cl)cc2)c(Cl)c1,-5.6*,-5.6,
O=P(Oc1ccccc1)(Oc1ccccc1)N1CCN(c2ccc(F)cc2)CC1,i,/,
CC(C)c1ccc(-n2c(O)c(C=NC(CCS(C)=O)C(=O)O)c(=O)[nH]c2=S)cc1 (stereo not drawn),i,0.14,
CCOC(=O)c1c(/N=C/C2C(=O)NC(=O)NC2=O)sc2c1CCC2,i,0.38,
CCCCn1c(O)c(C(C)=Nc2ccc(C(=O)O)cc2)c(=O)[nH]c1=O,i,5.6*,
O=C(c1cc2cc(Br)ccc2[nH]1)N1CCC2(CC1)OCCO2,i,0.18,
CC(C)COP(=O)(OCC(C)C)C(O)c1cccnc1 (stereo not drawn),i,0.33,
SMILES,KCNQ2 block,KCNQ2 pot,others
Cc1ccc(-n2c(/C=C/c3ccc4c(c3)OCO4)nc3ccccc3c2=O)cc1,-5.7*,-5.7,
Cc1c2cnn(CC(=O)N3CCC4(CC3)OCCO4)c(=O)c2c(C)n1Cc1cccc(Cl)c1,i,0.68,
C=C(C=O)CC1CC(O)[C@]2(C)OC3CC4OC5C[C@]6(C)O[C@]7(C)CCC8OC9C[C@]%10(C)OC%11C(C)=CC(=O)OC%11CC%10OC9C[C@@H](C)C8OC7CC6O[C@]5(C)CC5OC5C4OC3CC2O1 (stereo partly drawn),-5.6*,-5.6,
Cc1c2cnn(CC(=O)N3CCC4(CC3)OCCO4)c(=O)c2c(C)n1Cc1ccccc1,i,/,
O=c1[nH]c(=S)n(CCC2=CCCCC2)c(O)c1/C=N/Nc1ccccc1,i,/,
Cc1ccc(C(c2nnnn2Cc2ccccc2)N2CC=C(c3ccc(F)cc3)CC2)cc1 (stereo not drawn),-5.7*,-5.7,
CCOC(=O)C1(c2ccccc2)CCN(CCC(C#N)(c2ccccc2)c2ccccc2)CC1,-6.8*,-6.8,
O=C1NC(=O)N(c2ccc(Cl)cc2)C(=O)/C1=C/c1coc2ccc(O)cc2c1=O,i,/,
CCN(CCCl)Cc1ccccc1Br,i,/,
